Measurements published in the supplement of paper PMC10849652.
Targets with a hit are over-represented here; the source holds about 7,900 in all. About 0.6% of all pairs of compound and target were hits. Values without a mark were called inactive.

Key:
Test in all cases: log2 fold change, soluble protein after heating vs DMSO (PISA); higher = thermal stabilisation; K562 cells, 10 uM, 30 min; active = over 0.2 and 3.5 SD of the protein, either way, in both replicates (recomputed)
[1] = compound: C#Cc1cccc(Nc2ncnc3cc(OCCOC)c(OCCOC)cc23)c1 [erlotinib]
Summary of the method: (§1)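 K562 cells at 2×10^6 cells/mL were exposed to 10 μM compound for 30 min, then aliquots were heated for 3 min across 48°C-58°C, pooled, and extracted in PBS containing 0.5% NP-40 at 4°C. The supernatant after 21,000xg for 90 min was taken as soluble protein and measured by TMTpro 16plex LC-MS/MS with channel sums equalised. Thermal stability is reported relative to control samples, with values from duplicates. Fold changes are given on a log2 scale.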

[2] = compound: C/C(=N\NC(=O)C1=CC(=CC=C1)S(=O)(=O)N2CCOCC2)/C3=C(C=CC(=C3)Cl)O
Summary of the method: as §1

[3] = compound: C1=CC(=C(C=C1Cl)C2=NC3=NC=CN=C3C(=N2)NC4=CC=NC=C4)F
Summary of the method: as §1

[4] = compound: C1=CC(=CC=C1C2=NC3=C(N2)C=C(C=C3)C(=O)N)OC4=CC=C(C=C4)Cl
Summary of the method: as §1

[5] = compound: C1=CC2=C(C=CC(=C2)/C=C\3/C(=O)NC(=NCC4=CC=CS4)S3)N=C1
Summary of the method: as §1

[6] = compound: C1=CC2=NC=CN=C2C=C1/C=C/3\C(=O)NC(=O)S3
Summary of the method: as §1

[7] = compound: C1=CC=C(C=C1)C2=NC(=C(N2)C3=CC=NC=C3)C4=CC(=C(C=C4)Cl)O
Summary of the method: as §1

[8] = compound: C1=CC=C2C(=C1)C3=NNC4=CC=CC(=C43)C2=O
Summary of the method: as §1

[9] = compound: C1CCN(C1)C(=O)NC2=CC=CC(=C2)NC3=NC=C(C(=N3)NCCC4=CN=CN4)Br
Summary of the method: as §1

[10] = compound: C1CN(CCC1(CC2=CC=C(C=C2)Cl)N)C3=NC=NC4=C3C=CN4
Summary of the method: as §1

[11] = compound: C1COCCN1CCN2C3=CC=CC=C3N=C2NC(=O)C4=CC(=CC=C4)[N+](=O)[O-] [IRAK-1-4 Inhibitor I]
Summary of the method: as §1

[12] = compound: C=CC(=O)N1CCC[C@@H](n2nc(-c3ccc(Oc4ccccc4)cc3)c3c(N)ncnc32)C1 [ibrutinib]
Summary of the method: as §1

[13] = compound: CC(=O)c1cnc2ccc(-c3cc(Cl)c(O)c(Cl)c3)nc2c1N[C@H]1CC[C@H](CN(C)C)CC1
Summary of the method: as §1

[14] = compound: CC(C)(C)Cn1c(N)nc2ccc(-c3[nH]c(C(C)(C)C)nc3-c3ccc(F)cc3)nc21 [ralimetinib]
Summary of the method: as §1

[15] = compound: CC(C)(O)CC(=O)NCCn1ccc2ncnc(Nc3ccc(Oc4cccc(C(F)(F)F)c4)c(Cl)c3)c21
Summary of the method: as §1

[16] = compound: CC(C)C1=C2N=C(C=C(N2N=C1)NCC3=CC=CC=C3)NCCCCCCN
Summary of the method: as §1

[17] = compound: CC(C)C[C@@H](C=O)NC(=O)[C@H](CC(C)C)NC(=O)[C@H](CC(C)C)NC(=O)OCc1ccccc1
Summary of the method: as §1

[18] = compound: CC(C)N(C[C@H]1O[C@@H](n2cnc3c(N)ncnc32)[C@H](O)[C@@H]1O)[C@H]1C[C@@H](CCc2nc3cc(C(C)(C)C)ccc3[nH]2)C1 [pinometostat]
Summary of the method: as §1

[19] = compound: CC1=C(C(CC(=O)N1)C2=CC=C(C=C2)C(F)(F)F)C(=O)NC3=C(C=C4C(=C3)C=NN4)F
Summary of the method: as §1

[20] = compound: CC1=C(C2=C(C=C1)C(=O)C3=CC=CC=C3N2CCCN)C
Summary of the method: as §1

Sequence of UniProt Q5T160 (Q5T160 whole entry, looked up): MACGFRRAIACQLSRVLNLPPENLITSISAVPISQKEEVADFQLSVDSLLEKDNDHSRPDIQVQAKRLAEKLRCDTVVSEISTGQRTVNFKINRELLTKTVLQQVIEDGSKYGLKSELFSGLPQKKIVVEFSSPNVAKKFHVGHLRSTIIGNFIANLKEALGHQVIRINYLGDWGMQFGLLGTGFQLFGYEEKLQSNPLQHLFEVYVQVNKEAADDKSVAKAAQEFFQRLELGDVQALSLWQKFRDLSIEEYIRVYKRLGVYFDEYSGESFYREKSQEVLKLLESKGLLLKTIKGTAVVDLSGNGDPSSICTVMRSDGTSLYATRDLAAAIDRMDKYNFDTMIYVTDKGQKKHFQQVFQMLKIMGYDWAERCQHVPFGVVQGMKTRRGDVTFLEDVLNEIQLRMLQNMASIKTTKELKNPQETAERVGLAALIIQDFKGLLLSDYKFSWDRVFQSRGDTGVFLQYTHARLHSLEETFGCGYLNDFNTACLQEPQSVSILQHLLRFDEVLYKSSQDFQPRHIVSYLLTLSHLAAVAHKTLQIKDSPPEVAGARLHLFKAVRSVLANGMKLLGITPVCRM
Sequence of UniProt Q9UKL0 (Q9UKL0 whole entry, looked up): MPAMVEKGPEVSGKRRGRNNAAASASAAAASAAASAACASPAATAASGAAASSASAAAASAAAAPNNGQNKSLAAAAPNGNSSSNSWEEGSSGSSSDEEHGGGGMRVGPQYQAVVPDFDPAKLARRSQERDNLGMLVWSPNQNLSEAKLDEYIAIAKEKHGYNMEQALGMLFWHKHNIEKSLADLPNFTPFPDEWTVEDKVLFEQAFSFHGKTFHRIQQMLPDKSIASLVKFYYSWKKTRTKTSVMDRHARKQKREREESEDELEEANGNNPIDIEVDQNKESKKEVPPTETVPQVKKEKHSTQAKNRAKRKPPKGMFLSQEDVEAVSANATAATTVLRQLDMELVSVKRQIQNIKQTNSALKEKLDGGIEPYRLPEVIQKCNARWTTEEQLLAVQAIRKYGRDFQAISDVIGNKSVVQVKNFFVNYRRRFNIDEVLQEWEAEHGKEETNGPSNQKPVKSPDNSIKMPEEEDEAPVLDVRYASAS
Sequence of UniProt Q9NTJ5 (Q9NTJ5 whole entry, looked up): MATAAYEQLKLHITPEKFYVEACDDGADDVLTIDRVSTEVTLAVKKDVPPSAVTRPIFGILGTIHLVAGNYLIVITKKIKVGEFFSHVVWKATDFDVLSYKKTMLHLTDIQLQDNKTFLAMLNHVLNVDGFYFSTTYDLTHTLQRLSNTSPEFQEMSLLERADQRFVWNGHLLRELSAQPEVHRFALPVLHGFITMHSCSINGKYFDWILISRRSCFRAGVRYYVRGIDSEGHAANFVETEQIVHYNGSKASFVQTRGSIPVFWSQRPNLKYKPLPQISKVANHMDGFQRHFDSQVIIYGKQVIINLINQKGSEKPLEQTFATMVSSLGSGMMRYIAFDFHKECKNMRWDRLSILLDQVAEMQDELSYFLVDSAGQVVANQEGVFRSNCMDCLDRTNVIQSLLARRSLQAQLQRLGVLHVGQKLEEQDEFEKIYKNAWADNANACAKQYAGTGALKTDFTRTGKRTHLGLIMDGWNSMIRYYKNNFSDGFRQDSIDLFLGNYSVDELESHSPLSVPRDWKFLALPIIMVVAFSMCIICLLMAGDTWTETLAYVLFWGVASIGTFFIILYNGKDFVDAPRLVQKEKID
Sequence of UniProt Q9BY42 (Q9BY42 whole entry, looked up): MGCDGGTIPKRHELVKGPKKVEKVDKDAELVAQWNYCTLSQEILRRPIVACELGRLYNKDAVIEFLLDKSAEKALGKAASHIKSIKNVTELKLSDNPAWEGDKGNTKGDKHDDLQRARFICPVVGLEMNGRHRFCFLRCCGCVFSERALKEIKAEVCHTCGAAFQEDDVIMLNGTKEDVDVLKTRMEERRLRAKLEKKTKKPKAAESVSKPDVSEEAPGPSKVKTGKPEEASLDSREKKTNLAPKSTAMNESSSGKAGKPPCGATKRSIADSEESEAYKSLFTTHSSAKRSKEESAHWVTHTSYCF
Sequence of UniProt Q8TBN0 (Q8TBN0 whole entry, looked up): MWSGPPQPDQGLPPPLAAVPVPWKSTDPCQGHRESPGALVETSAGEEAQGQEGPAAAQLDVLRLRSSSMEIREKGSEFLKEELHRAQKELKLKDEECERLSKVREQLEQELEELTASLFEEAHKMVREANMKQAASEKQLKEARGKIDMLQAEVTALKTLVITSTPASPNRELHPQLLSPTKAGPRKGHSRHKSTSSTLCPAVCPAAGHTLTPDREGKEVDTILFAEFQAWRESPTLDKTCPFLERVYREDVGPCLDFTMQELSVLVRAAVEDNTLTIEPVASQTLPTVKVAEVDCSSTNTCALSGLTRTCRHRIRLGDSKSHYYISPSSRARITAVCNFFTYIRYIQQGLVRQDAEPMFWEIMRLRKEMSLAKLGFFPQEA
Sequence of UniProt Q7Z6E9 (Q7Z6E9 whole entry, looked up): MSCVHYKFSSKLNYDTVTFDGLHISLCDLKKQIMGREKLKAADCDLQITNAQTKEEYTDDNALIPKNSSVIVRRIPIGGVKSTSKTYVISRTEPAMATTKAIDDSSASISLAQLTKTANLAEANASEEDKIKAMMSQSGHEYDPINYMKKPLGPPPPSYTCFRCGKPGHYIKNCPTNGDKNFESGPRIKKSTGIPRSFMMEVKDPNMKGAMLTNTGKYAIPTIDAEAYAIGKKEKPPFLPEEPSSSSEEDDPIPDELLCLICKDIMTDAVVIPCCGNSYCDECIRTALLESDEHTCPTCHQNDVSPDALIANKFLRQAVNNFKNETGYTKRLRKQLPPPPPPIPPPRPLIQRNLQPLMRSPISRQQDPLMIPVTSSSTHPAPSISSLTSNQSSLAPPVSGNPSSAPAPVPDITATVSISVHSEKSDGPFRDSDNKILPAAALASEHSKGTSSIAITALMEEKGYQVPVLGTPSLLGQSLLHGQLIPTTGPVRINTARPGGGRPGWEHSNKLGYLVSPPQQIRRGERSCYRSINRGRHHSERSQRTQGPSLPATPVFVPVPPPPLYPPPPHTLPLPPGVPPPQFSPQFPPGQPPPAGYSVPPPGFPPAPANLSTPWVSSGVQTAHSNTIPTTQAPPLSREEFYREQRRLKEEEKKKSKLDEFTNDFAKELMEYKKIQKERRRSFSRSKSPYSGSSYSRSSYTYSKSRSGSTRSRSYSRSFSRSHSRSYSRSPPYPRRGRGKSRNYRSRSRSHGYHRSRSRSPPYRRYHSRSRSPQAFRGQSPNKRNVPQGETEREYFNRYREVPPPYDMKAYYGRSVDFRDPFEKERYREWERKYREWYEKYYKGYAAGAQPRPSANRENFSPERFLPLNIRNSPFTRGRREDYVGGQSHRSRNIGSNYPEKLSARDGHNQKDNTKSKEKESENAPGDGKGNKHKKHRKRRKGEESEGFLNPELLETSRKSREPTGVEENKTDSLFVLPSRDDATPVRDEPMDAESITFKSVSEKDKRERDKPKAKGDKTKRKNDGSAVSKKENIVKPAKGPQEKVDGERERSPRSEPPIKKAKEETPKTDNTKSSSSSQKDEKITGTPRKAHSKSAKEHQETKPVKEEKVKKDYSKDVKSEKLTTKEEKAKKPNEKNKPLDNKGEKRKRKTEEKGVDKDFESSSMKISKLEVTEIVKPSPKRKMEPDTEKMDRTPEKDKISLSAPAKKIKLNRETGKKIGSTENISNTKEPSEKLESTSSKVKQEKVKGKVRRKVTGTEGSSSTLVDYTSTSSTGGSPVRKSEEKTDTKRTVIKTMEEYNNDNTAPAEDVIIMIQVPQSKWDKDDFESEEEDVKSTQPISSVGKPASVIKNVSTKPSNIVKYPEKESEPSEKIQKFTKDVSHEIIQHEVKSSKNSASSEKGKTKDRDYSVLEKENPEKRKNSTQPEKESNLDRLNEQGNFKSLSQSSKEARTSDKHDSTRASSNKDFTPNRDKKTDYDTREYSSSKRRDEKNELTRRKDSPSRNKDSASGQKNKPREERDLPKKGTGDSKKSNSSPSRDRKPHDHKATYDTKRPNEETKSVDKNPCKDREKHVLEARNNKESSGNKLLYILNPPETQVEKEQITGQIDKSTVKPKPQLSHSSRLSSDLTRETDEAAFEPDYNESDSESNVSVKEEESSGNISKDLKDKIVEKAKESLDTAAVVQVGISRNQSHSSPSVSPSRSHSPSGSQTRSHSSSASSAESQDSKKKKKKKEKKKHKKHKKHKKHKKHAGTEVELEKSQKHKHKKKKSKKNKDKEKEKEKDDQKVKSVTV
Sequence of UniProt Q9BQY4 (Q9BQY4 whole entry, looked up): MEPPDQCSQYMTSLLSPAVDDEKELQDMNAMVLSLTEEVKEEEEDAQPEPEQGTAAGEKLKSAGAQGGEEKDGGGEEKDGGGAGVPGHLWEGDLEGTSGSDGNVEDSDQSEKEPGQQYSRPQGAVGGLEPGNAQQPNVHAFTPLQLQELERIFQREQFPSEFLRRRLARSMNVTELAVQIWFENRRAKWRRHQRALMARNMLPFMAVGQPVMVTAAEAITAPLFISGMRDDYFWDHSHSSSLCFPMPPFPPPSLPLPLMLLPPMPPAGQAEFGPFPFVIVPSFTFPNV
Sequence of UniProt Q99719 (Q99719 whole entry, looked up): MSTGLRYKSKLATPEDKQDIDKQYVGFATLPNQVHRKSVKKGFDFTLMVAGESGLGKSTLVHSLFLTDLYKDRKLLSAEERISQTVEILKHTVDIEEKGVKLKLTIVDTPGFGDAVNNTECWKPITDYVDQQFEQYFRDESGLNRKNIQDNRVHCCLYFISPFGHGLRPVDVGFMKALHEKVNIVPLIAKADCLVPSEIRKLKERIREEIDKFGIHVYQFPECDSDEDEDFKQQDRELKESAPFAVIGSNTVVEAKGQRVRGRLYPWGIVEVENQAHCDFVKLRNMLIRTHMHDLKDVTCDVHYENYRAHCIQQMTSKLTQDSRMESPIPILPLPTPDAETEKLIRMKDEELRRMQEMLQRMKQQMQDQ

Target | log2 fold change [1] | log2 fold change [2] | log2 fold change [3] | log2 fold change [4] | log2 fold change [5] | log2 fold change [6] | log2 fold change [7] | log2 fold change [8] | log2 fold change [9] | log2 fold change [10] | log2 fold change [11] | log2 fold change [12] | log2 fold change [13] | log2 fold change [14] | log2 fold change [15] | log2 fold change [16] | log2 fold change [17] | log2 fold change [18] | log2 fold change [19] | log2 fold change [20]
SACM1L (UniProt Q9NTJ5) | 0.005 | 0.1 | 0.109 | -0.061 | 0.039 | -0.007 | 0.077 | 0.009 | 0.001 | 0.068 | 0.008 | -0.031 | -0.022 | 0.064 | -0.007 | -0.262 (active) | -0.01 | -0.042 | -0.035 | 0.029
SCAF8 isoform 2 (UniProt Q9UPN6) | 0.203 | 0.051 | 0.048 | 0.034 | 0.124 | -0.028 | 0.298 | 0.069 | -0.031 | -0.036 | 0.035 | -0.057 | -0.145 | -0.054 | -0.169 | -0.417 (active) | 0.23 | 0.065 | -0.05 | 0.138
RBBP6 (UniProt Q7Z6E9) | -0.01 | 0.005 | 0.014 | -0.034 | -0.037 | 0 | 0.025 | -0.005 | -0.067 | 0.003 | -0.099 | -0.082 | -0.114 | 0.02 | 0.044 | -0.089 | -0.023 | -0.078 | -0.021 | -0.022
RB1 (UniProt P06400) | -0.007 | 0.041 | 0.012 | 0.016 | 0.124 | 0.04 | 0.034 | -0.114 | -0.065 | -0.02 | 0.015 | 0.025 | -0.761 (active) | -0.06 | -0.054 | -0.386 (active) | 0.032 | -0.006 | -0.007 | -0.035
RBM17 (UniProt Q96I25) | 0.039 | 0.044 | 0.015 | -0.023 | -0.085 | -0.029 | 0.1 | 0.011 | -0.08 | -0.16 | -0.037 | 0.114 | -0.179 | 0.158 | -0.077 | -0.053 | 0.029 | 0.11 | -0.005 | 0.012
RAB3IL1 (UniProt Q8TBN0) | -0.007 | -0.007 | 0.057 | 0.005 | 0.019 | 0.019 | -0.02 | -0.039 | -0.004 | -0.013 | 0.018 | -0.009 | 0.018 | 0.064 | -0.036 | -0.014 | 0.057 | -0.029 | -0.004 | 0.037
RPTOR (UniProt Q8N122) | -0.034 | 0.075 | 0.036 | -0.037 | 0.039 | 0.003 | -0.038 | -0.031 | -0.042 | -0.027 | 0 | 0.051 | -0.145 | -0.022 | -0.129 | -0.187 | -0.011 | -0.012 | -0.03 | 0.009
SH3GLB2 (UniProt Q9NR46) | 0.048 | 0.081 | -0.044 | -0.021 | 0 | 0.01 | -0.033 | -0.021 | -0.022 | -0.013 | 0.028 | 0.004 | -0.047 | 0.033 | 0.028 | -0.27 (active) | 0.066 | -0.004 | 0.001 | -0.021
RTF2 (UniProt Q9BY42) | 0.026 | 0.063 | 0.035 | -0.049 | -0.049 | -0.023 | -0.035 | -0.02 | -0.074 | 0.045 | 0 | -0.096 | -0.017 | -0.022 | 0.032 | 0.164 | 0.098 | -0.059 | -0.025 | -0.054
SEPTIN5 (UniProt Q99719) | 0.009 | 0.014 | 0.021 | 0.006 | 0.004 | 0.019 | -0.011 | 0.015 | -0.012 | 0.039 | 0.014 | -0.013 | -0.031 | -0.084 | -0.03 | 0.034 | -0.051 | -0.041 | -0.005 | 0.011
RDH10 (UniProt Q8IZV5) | 0.122 | 0.065 | 0.024 | 0.003 | 0.204 | -0.035 | 0.077 | 0.039 | -0.008 | 0.235 | 0.076 | 0.159 | -0.07 | 0.008 | 0.075 | 0.069 | -0.043 | -0.018 | 0.007 | 0.007
RCOR1 (UniProt Q9UKL0) | 0.033 | 0.069 | -0.043 | -0.056 | 0.134 | -0.013 | 0.076 | -0.011 | -0.006 | -0.043 | -0.037 | -0.036 | -0.14 | 0.002 | -0.08 | 0.002 | -0.034 | 0.026 | 0.025 | 0.021
RPS19 (UniProt P39019) | -0.141 | -0.102 | -0.274 | 0.057 | -0.082 | -0.044 | -0.026 | -0.015 | 0.094 | -0.145 | -0.085 | 0.052 | 0.05 | 0.064 | 0.03 | -0.025 | 0.039 | 0.084 | 0.026 | -0.523 (active)
RHOXF2 (UniProt Q9BQY4) | -0.067 | -0.137 | -0.002 | 0.003 | -0.06 | 0.054 | 0.06 | -0.026 | 0.036 | 0.011 | 0.012 | 0.003 | 0.002 | 0.051 | -0.031 | -0.03 | 0.027 | -0.037 | 0.027 | -0.007
SCG3 (UniProt Q8WXD2) | -0.076 | 0.141 | 0.023 | 0.088 | 0.09 | -0.015 | 0.103 | -0.094 | -0.05 | 0.036 | -0.003 | 0.035 | -0.107 | 0.061 | 0.039 | 0.203 | 0.038 | -0.139 | 0.05 | -0.359
RARS2 (UniProt Q5T160) | 0.009 | 0.057 | 0.063 | 0.029 | 0.015 | 0.014 | 0.056 | 0 | 0.022 | 0.038 | 0.053 | 0.003 | -0.012 | -0.039 | -0.081 | -0.214 | -0.061 | -0.032 | -0.011 | -0.007
